IEC-6 cytotox = kills IEC-6 intestinal cells in KLF5 counter-screen. AID 1825. IEC-6 cytotoxicity, luminescence viability. inhibition, % at 5 µM. 290,000 compounds, 0.78% hits; in the data active = inhibition above about 22%;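 also: 0% = plate median of test compound wells and 100% = cytotoxic reference compound wells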
APP transl inh = APP translation inhibition; SH-SY5Y APP 5'UTR-luciferase reporter, luminescence; inhibition, % at 2 µM; AID 1285; 190,000 compounds, 0.82% hits;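 active = inhibition above a set limit, derived from the sample mean plus 3 SD, cut at about 45% in these data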
Ba/F3 V617F tox = loss of viability in JAK2V617F-driven Ba/F3 cells; Ba/F3 EpoR-JAK2V617F viability, ATP luminescence; inhibition, % at 5.6 µM; 220,000 compounds, 1.1% hits; AID 1446;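 active = inhibition above the campaign mean plus 3 SD over all tested compounds, cut at about 24% in these data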;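 also: cytokine-independent growth of Ba/F3 cells driven by EpoR plus mutant JAK2; 0% = DMSO-treated cells and 100% = JAK inhibitor I control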
KLF5 inh = kruppel-like factor 5 inhibition; DLD-1 KLF5 promoter-luciferase reporter, luminescence; inhibition, % at 5 µM; 290,000 compounds, 0.23% hits; AID 1700;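 active = inhibition above a per-plate limit of that plate's mean compound inhibition plus 3 SD, cut at about 60% in these data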;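 also: 0% = DMSO wells and 100% = LY294002 at 200 µM; higher means less KLF5 promoter-driven luciferase light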
aSyn UTR inh = 5' untranslated region of α-synuclein, MLPCN primary screen; alpha-synuclein 5'UTR reporter, inhibitor activity; inhibition, % (tested at 7.5 µM); 300,000 compounds, 0.82% hits; in the data active = inhibition above about 60%;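 also: H4 neuroglioblastoma cells stably carrying SNCA 5'UTR luciferase fusion; 0% = DMSO wells and 100% = positive control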
BaF3 tox = reduces parental Ba/F3 cell viability, JAK2V617F counter-screen | CellTiter-Glo ATP luminescence | inhibition, % at 5.6 µM | 220,000 compounds, 1.1% hits;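 active = inhibition above a per-campaign cutoff, the mean inhibition of all tested compounds plus 3 SD, cut at about 27% in these data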;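 also: 0% = DMSO wells and 100% = JAK Inhibitor I control wells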
BaF3 parental 2 = parental Ba/F3 viability inhibition for JAK2V617F counter-screen. CellTiter-Glo luminescence; cells kept alive by added IL-3. shares compounds with Ba/F3 V617F tox. AID 1520. inhibition, % at 5.6 µM. 580 compounds, 31% hits;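 active = cell growth inhibition above the hit limit set in the earlier mutant JAK2 cell screen, cut at about 27% in these data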;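 also: plate controls were DMSO-treated cells for no effect and JAK Inhibitor I control wells for full effect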
JAK2V617F confrm = confirmation: loss of viability in JAK2V617F-dependent Ba/F3 cells; shares compounds with Ba/F3 V617F tox; Ba/F3 EpoR-JAK2V617F viability, CellTiter-Glo luminescence; inhibition, % at 5.6 µM; 580 compounds, 66% hits; AID 1521;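 active = mean inhibition above the hit cutoff derived in the earlier primary screen, cut at about 25% in these data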;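 also: 0% = DMSO-treated cells and 100% = JAK inhibitor I control wells; higher means lower luminescence from reduced cell ATP and viability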
The depositor's hits bear a star; . = not tested or not shown. Only some compounds are listed: those with a hit (about 2.2% of all), similar ones and a draw of the others.

SMILES	IEC-6 cytotox	APP transl inh	Ba/F3 V617F tox	KLF5 inh	aSyn UTR inh	BaF3 tox	BaF3 parental 2	JAK2V617F confrm
CCOC(=O)C1=C(c2ccccc2)NC(=O)NC1c1ccc(OC)cc1 (centres undefined)	3	16	3	0	16	7	.	.
Cc1cc(C)n(-c2cc(Cl)cc(Cl)c2)c(=O)c1C#N	3	8	2	1	13	6	.	.
O=C1C2C3C=CC(C3)C2C(=O)N1c1ccc2c(c1)OCO2 (centres undefined)	3	-6	57*	-4	16	2	-6	-6
Nc1ncnc2c1ncn2[C@H]1C[C@H](O)[C@@H](CO)O1	5	-4	1	-26	.	9	.	.
Cc1ccccc1C(=O)NNC(=O)C12CC3CC(CC(C3)C1)C2	2	13	-3	4	13	-6	.	.
COc1ccc(NCc2ccsc2)cc1	-6	.	.	-27	-60	.	.	.
O=C(CSc1nc2ncc(Cl)cc2[nH]1)c1ccc2c(c1)OCO2	19	.	88*	-7	-34	-3	-5	-10
O=C(CN1CCN(S(=O)(=O)c2ccc(Br)cc2)CC1)N/N=C/c1ccccc1C(=O)O	-2	.	.	-25	-7	.	.	.
O=[N+]([O-])c1cnc(Sc2ccncn2)s1	12	.	73*	-5	-1	-7	29*	96*
CC(C)C[C@H](N)c1nnc(S(=O)(=O)Cc2cccc(F)c2)o1	-4	-5	-3	-21	-25	1	.	.
O=C1C=CCC(/C=C/c2ccccc2)O1 (centres undefined)	2	31	46*	-24	-104	0	24	97*
Cc1ccc(-c2cc(-c3ccccc3)c(C#N)c(N)n2)o1	-2	0	2	8	14	1	.	.
Cc1c(C(=O)N2CCCCC2)c(S(=O)(=O)NCCc2ccc(Cl)cc2)c(C)n1C	-2	.	.	-31	10	.	.	.
c1ccc(Nc2nc(N3CCOCC3)nc(N3CCOCC3)n2)cc1	8	24	-2	-21	26	3	.	.
COc1ccc(C(=O)/C=C/Nc2ccc(S(=O)(=O)Nc3cccc(C(C)=O)c3)cc2)cc1	-1	6	31*	5	-12	14	8	30*
CCN(CC)C(=O)C1=C(C)NC(=O)NC1c1c(F)cccc1Cl (centres undefined)	-4	6	29*	-21	17	0	-6	1
O=C(c1nnsc1S(=O)(=O)c1ccc(Cl)cc1)N1CCOCC1	19	38	76*	29	-34	3	45*	75*
COc1ccc(-c2sc3ccc(N4CCOCC4)cc3c2-c2ccc(OC)c(F)c2)cc1	-4	.	.	8	-8	.	.	.
O=S1(=O)C=C(Sc2nc3cc(Cl)ccc3o2)c2ccccc21	-4	40	44*	-10	55	7	107*	99*
O=C(c1cnc2ccc3ccccc3c2c1)c1cc(F)ccc1O	3	.	26*	-6	11	16	18	39*
CC(=O)Nc1cccc(NC(=O)Nc2cccc(Cl)c2C)c1	-4	1	-1	-36	12	7	.	.
COC(=O)COc1cccc2c(=O)n(CC(=O)NCc3ccc(F)cc3)ccc12	5	73*	74*	29	-7	8	21	86*
COc1ccc(C2=Nn3c(nnc3C3CCCCC3)SC2)cc1OC	8	-14	25*	4	16	10	13	51*
Cn1cnc([N+](=O)[O-])c1Sc1nc2ccccc2[nH]1	10	.	34*	-6	38	10	5	44*
COc1ccc(OC)c(NC(=O)c2cnc3ccccn3c2=O)c1	7	-2	2	-24	.	9	.	.
SMILES	IEC-6 cytotox	APP transl inh	Ba/F3 V617F tox	KLF5 inh	aSyn UTR inh	BaF3 tox	BaF3 parental 2	JAK2V617F confrm
Cc1ccc(-c2nc(C=Nc3ccc(O)cc3)c(O)o2)cc1	5	66*	38*	-11	-95	19	28*	83*
Brc1ccc(-c2csc(-c3c[nH]c4ccccc34)n2)cc1	2	-38	2	-22	-183	1	.	.
Cc1c(C#N)sc2nc(-c3ccccc3)nc(N3CCCC3)c12	7	10	95*	14	10	-1	-5	-2
Oc1ccc(/C=N/Nc2nc(N3CCCC3)nc(N3CCCC3)n2)cc1O	1	-7	46*	-11	-24	5	71*	98*
CCN(CC)CCCNC(=O)c1cc(-c2ccc(Cl)cc2)on1	-1	-12	24*	-4	-8	1	0	-1
O=C(CCC1CCCCC1)Nc1ccccc1O	3	-61	19	-59	-163	11	.	.
O=[N+]([O-])c1ccccc1N/N=C/c1cccc(O)c1O	-10	.	62*	-94	-104	-1	51*	96*
Cc1cccc(Cc2nnc(CCC(=O)N(CC3CC3)CC3CCCO3)o2)c1 (centres undefined)	0	-50	-1	-73	-112	4	.	.
Cc1c(Cl)cccc1-c1ccc(CNCc2ccccn2)o1	0	.	.	-10	0	.	.	.
CCc1ccc2nc(Nc3nc(COC)cc(=O)[nH]3)nc(C)c2c1	3	9	-2	-30	-2	3	.	.
CC(=O)C1=C(O)CC(C)(C)CC1=NCCc1nc2ccccc2[nH]1	4	3	102*	-26	5	3	-3	3
COc1cc(N2C(=O)C=CC2=O)c(OC)cc1Cl	16	.	32*	-3	7	2	-2	23
Cn1cccc1/C=N\NC(=O)c1cncc(Br)c1	7	.	-7	-11	9	0	.	.
Nc1ccc(C(=O)OCC(=O)N2c3ccccc3Sc3ccccc32)cc1[N+](=O)[O-]	-2	-18	-2	-16	.	2	.	.
CCCCNC(=O)Nc1nnc(C(C)(C)C)s1	0	.	0	-7	-50	-1	.	.
O=C(Oc1cccc2c(O)cccc12)c1ccccc1	-10	-11	24*	12	3	12	12	67*
Cc1ccc2c(c1)-c1nc3ccccc3cc1C2=NC1CCCCC1	6	-103	1	-113	.	9	.	.
CC(C)Oc1ccc(CN=C(N)N=C(N)N)cc1Cl	-9	-7	30*	-27	14	2	40*	65*
Cc1onc(-c2ccccc2Cl)c1C(=O)N1CCC(C)CC1	2	.	.	-13	10	.	.	.
Cc1ccc(NC(=S)N(CCN(C)C)Cc2cc3cccc(C)c3[nH]c2=O)cc1	11	13	43*	5	-60	23	26	39*
O=C(CCl)NC(=O)NC12CC3CC(CC(C3)C1)C2	-4	-6	43*	4	-26	-11	7	93*
